Compounds without any hit were thinned out: in the full panel of roughly 83,000, 20% have a hit.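 Each cell line was grown in a 96-well plate and treated with one concentration of compound for 48 hours. Values below 10 were considered active.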 Unmarked numbers belong to inactive results. Activity calls are given as the source filed them.

The text below walks through data of PubChem BioAssay (NCI).

Among the test systems are SR leukemia; RPMI-8226 leukemia; OVCAR-8 ovarian; OVCAR-4 ovarian; SK-OV-3 ovarian; IGROV1 ovarian; OVCAR-3 ovarian; HS 578T breast; NCI/ADR-RES ovarian; T-47D breast; BT-549 breast; MDA-MB-435 melanoma; SW-620 colon; MCF7 breast; HCT-116 colon; HCC-2998 colon; KM12 colon.
Common to all, as to experiment: NCI-60 one-dose screen, 48 h (100 = growth as untreated, 0 = no growth, -100 = all killed)
Common to all, as to settings: 10 µM unless noted

As for `CCN1C(=O)N(CC)C2C1NN=c1s/c(=C3\C(=O)N(CCc4ccccc4)c4ccccc43)c(=O)n12` (stereo not drawn), the growth in the assay on SR leukemia is 10.7%; in the assay on RPMI-8226 leukemia, 8.77% (active); in the assay with OVCAR-8 ovarian, 13.5%; in the assay with OVCAR-4 ovarian it was 38.3%; in the assay with SK-OV-3 ovarian it was 32.3%; in the assay with IGROV1 ovarian it was 18.9%. Besides, the growth in the assay with OVCAR-3 ovarian was -16.9% (active); with HS 578T breast it was 5.14% (active); in the assay on NCI/ADR-RES ovarian, -9.34% (active); in the assay on T-47D breast, 44.4%; with BT-549 breast, 14.2%; in the assay with MDA-MB-435 melanoma, -40.9% (active). Besides, the growth with SW-620 colon is 23.1%; in the assay with MCF7 breast, 11.6%; in the assay with HCT-116 colon, 2.18% (active); with HCC-2998 colon it was 13.2%; with KM12 colon, 13.9%.

Consider `COC(=O)c1ccc2c(c1)c1c(C)c3ccncc3c(C)c1n2C`, for which the growth was -5.73% (active) with SR leukemia; 26.8% with RPMI-8226 leukemia; 28.8% in the assay on OVCAR-8 ovarian; 22% in the assay with OVCAR-4 ovarian; 40% in the assay with SK-OV-3 ovarian; 24% in the assay on IGROV1 ovarian. The growth in the assay with OVCAR-3 ovarian was 39.5%; with HS 578T breast, 35.6%; in the assay on NCI/ADR-RES ovarian, 29.3%; in the assay with BT-549 breast it was 43.5%; with MDA-MB-435 melanoma, 28.3%; in the assay with SW-620 colon, 21%. The growth with MCF7 breast is 8.59% (active); in the assay with HCT-116 colon it was 10.9%; in the assay with HCC-2998 colon, 61.5%; in the assay with KM12 colon, 23.2%.

For `O=C1Nc2ccc(F)cc2/C1=C\c1nc(-c2ccccc2F)n2ccccc12`, the growth with SR leukemia was 66.7%; in the assay on RPMI-8226 leukemia it was 96.8%; in the assay with OVCAR-8 ovarian, 80.6%; in the assay with OVCAR-4 ovarian it was 110%; in the assay with SK-OV-3 ovarian, 101%; in the assay on IGROV1 ovarian, 75.5%. For the same molecule, the growth in the assay on OVCAR-3 ovarian is 126%; in the assay with HS 578T breast, 103%; in the assay on NCI/ADR-RES ovarian, 74.4%; with T-47D breast, 88%; with MDA-MB-435 melanoma, 101%; with SW-620 colon, 44.9%. Further, the growth is 47.9% in the assay on MCF7 breast, 44.2% with HCT-116 colon, 100% in the assay on HCC-2998 colon and 97.2% with KM12 colon.

Regarding `O=C1c2cc3c(cc2-c2c1c1ccc(Cl)cc1c(=O)n2C[C@H](O)CO)OCO3`, the growth in the assay on SR leukemia is -2.7% (active); with RPMI-8226 leukemia it was -11.9% (active); in the assay on OVCAR-8 ovarian, 3.37% (active); with OVCAR-4 ovarian, 4.86% (active); with SK-OV-3 ovarian, -2% (active); with IGROV1 ovarian, 8% (active). Further, the growth with OVCAR-3 ovarian was -17.3% (active); in the assay with HS 578T breast it was 26.2%; in the assay on NCI/ADR-RES ovarian, 3.2% (active); in the assay on T-47D breast it was -6.44% (active); in the assay with BT-549 breast, 1.39% (active); with MDA-MB-435 melanoma, -59.7% (active). Moreover, the growth with SW-620 colon was -4.07% (active); in the assay on MCF7 breast, -1.79% (active); in the assay on HCT-116 colon, -25.6% (active); in the assay with HCC-2998 colon, 4.32% (active); in the assay on KM12 colon, -14.4% (active).

Consider `CCOC(=O)NN1CC(O)=C(c2nc(-c3ccc(Br)cc3)cs2)C1=N`, for which the growth in the assay with SR leukemia is 61.4%; in the assay on RPMI-8226 leukemia, 115%; in the assay with OVCAR-8 ovarian it was 97%; in the assay with OVCAR-4 ovarian, 118%; in the assay on SK-OV-3 ovarian, 108%; in the assay on IGROV1 ovarian it was 53%. For the same molecule, the growth is 99.9% with OVCAR-3 ovarian; 110% in the assay on HS 578T breast; 108% in the assay on NCI/ADR-RES ovarian; 116% in the assay with BT-549 breast; 103% with MDA-MB-435 melanoma; 103% in the assay on MCF7 breast. Moreover, the values for the growth with HCT-116 colon, with HCC-2998 colon and in the assay on KM12 colon were 132%, 113% and 118%, respectively.

In the case of `COc1ccc(NC(=O)c2sc3nc4c(cc3c2N)CCCC4)cc1`, the growth was 1.36% (active) in the assay on SR leukemia; 14.8% in the assay with RPMI-8226 leukemia; 25.5% with OVCAR-8 ovarian; 57.3% in the assay with OVCAR-4 ovarian; 39.4% with SK-OV-3 ovarian; 53.8% with IGROV1 ovarian. Besides, the growth was 11.1% with OVCAR-3 ovarian; 43.4% in the assay with HS 578T breast; 5.47% (active) in the assay with NCI/ADR-RES ovarian; 32.4% in the assay on T-47D breast; 51.3% in the assay on BT-549 breast; -20.9% (active) with MDA-MB-435 melanoma. For the same molecule, the growth with SW-620 colon is 36.7%; in the assay on MCF7 breast it was 19.2%; with HCT-116 colon it was 30.3%; in the assay with HCC-2998 colon, 52.8%; in the assay with KM12 colon, 25.8%.

As for `CCCNc1nc2ccccc2c2c(=O)c3cccc(Cl)c3sc12`, the growth with SR leukemia is 82.7%; in the assay with RPMI-8226 leukemia it was 103%; in the assay with OVCAR-8 ovarian, 95.4%; in the assay with OVCAR-4 ovarian it was 81.9%; in the assay on SK-OV-3 ovarian, 88.4%; in the assay on IGROV1 ovarian it was 70.1%. In addition, the growth was 111% in the assay on OVCAR-3 ovarian; 114% with HS 578T breast; 101% in the assay on NCI/ADR-RES ovarian; 51.8% in the assay on T-47D breast; 99% in the assay with BT-549 breast; 101% in the assay with MDA-MB-435 melanoma. For the same molecule, the growth in the assay with SW-620 colon is 97.8%; with MCF7 breast, 31.2%; in the assay on HCT-116 colon, 72.4%; in the assay on KM12 colon it was 90.4%.

As to `Cc1cc(N2CCCCC2)nc(N2CCN(CC(=O)Nc3ccc4c(ccn4Cc4ccccc4)c3)CC2)n1`, the growth in the assay on SR leukemia was 64%; in the assay on RPMI-8226 leukemia, 53.4%; in the assay on OVCAR-8 ovarian, 36.6%; in the assay with OVCAR-4 ovarian, 54.2%; in the assay on SK-OV-3 ovarian, 62.3%; with IGROV1 ovarian, 64.5%. Also, the growth in the assay on OVCAR-3 ovarian was 68.7%; in the assay with HS 578T breast it was 66.7%; with NCI/ADR-RES ovarian it was 47.9%; in the assay on T-47D breast, 32.8%; with BT-549 breast it was 82.7%; in the assay on MDA-MB-435 melanoma, 77.8%. Moreover, the growth in the assay with SW-620 colon is 73.6%; in the assay on MCF7 breast it was 44.4%; with HCT-116 colon it was 43.6%; in the assay on HCC-2998 colon, 93.3%; in the assay with KM12 colon it was 49.1%.

For `c1ccc(CCc2ccccc2-c2cc(-c3ccccc3)on2)cc1`, the growth is 75.7% in the assay on SR leukemia; 83.5% in the assay on RPMI-8226 leukemia; 103% with OVCAR-8 ovarian; 77.2% with OVCAR-4 ovarian; 83.1% in the assay with SK-OV-3 ovarian; 66.4% in the assay on IGROV1 ovarian. The growth was 96% in the assay on OVCAR-3 ovarian; 89.4% with HS 578T breast; 98.3% in the assay with NCI/ADR-RES ovarian; 55.4% with T-47D breast; 102% in the assay with BT-549 breast; 105% with MDA-MB-435 melanoma. Further, the growth in the assay with SW-620 colon was 91%; in the assay with MCF7 breast it was 74.7%; with HCT-116 colon, 59.8%; in the assay on HCC-2998 colon, 90.4%; with KM12 colon it was 87.5%.
